Source: PubChem BioAssay (National Center for Advancing Translational Sciences (NCATS))
The list is not random: actives were taken first. Their share in the collection is about 21%.
DRD3 agonist: D3 dopamine receptor (human) agonism | P35462 | D3R DiscoveRx beta-arrestin cells, luminescence, 90 min | max activation, % | actives 0.58% (n = 410,000) | AID 652048; in the data active = max activation above about 30%; note: 0% is about no effect
Target sequence (P35462 whole entry, looked up): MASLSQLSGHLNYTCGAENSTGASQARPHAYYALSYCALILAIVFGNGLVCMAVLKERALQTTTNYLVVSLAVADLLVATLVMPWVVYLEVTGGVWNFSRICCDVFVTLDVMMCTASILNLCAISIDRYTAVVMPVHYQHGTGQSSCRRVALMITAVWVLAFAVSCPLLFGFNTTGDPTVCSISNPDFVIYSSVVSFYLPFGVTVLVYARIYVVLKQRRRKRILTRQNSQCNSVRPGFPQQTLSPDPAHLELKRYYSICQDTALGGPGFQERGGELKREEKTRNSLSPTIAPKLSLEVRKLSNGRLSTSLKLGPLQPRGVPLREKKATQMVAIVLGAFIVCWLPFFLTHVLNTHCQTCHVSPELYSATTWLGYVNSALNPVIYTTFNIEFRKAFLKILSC
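Agonist mode: compounds and dopamine controls were applied to plated cells for 90 min at 37 degrees C after an overnight attachment at 1500 cells/well. Luminescent read-out followed 30 - 60 minutes at room temperature with DiscoveRx detection reagent.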
ClpP mod: qHTS Assay for Activators of ClpP | actives 1.9% (n = 340,000) | Potency, µM (series often up to 57.5 µM), without a hit: at the top dose activity change, negative = active | purified B. subtilis ClpP, FRET peptide cleavage, 20 min | ATP-dependent Clp protease proteolytic subunit (Bacillus subtilis (strain 168)), P80244; active = well fitted falling curve with a large enough effect; inconclusive = small, poorly fitted or top-dose-only effect; inactive = no such curve, though single readings can be large or run the other way; note: potency is the fitted concentration of half-maximal effect; the source files actives as falling curves though it sought activators and does not explain the sign; nearly all actives have a fitted effect of over 65% in size
Target sequence (P80244 whole entry, looked up): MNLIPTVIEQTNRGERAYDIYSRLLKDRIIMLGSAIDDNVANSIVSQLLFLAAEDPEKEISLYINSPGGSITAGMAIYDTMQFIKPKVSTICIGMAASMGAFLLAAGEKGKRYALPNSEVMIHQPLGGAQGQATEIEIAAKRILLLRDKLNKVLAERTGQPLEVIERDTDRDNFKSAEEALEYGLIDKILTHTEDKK
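FRET quenching reversal measured ClpP activation: 10 microg/mL B. subtilis ClpP at pH 8 with the FRET-FV decapeptide, read at 430 nm after 320 nm excitation. The 20-min minus 0-min signal was scaled between DMSO/no-enzyme wells and ADEP (5.8 microM final).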
DRD3 antagonist: antagonists of human D3 dopamine receptor | D3R cells, DiscoveRx beta-arrestin luminescence, antagonist mode; active compounds read low | max response, negative = inhibition, % | actives 2.5% (n = 360,000) | AID 652054; in the data active = max response below about -50%; inconclusive = no clear call, values can overlap the other calls; note: % is set by controls: 0 for no effect and ±100 for the full control effect
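Cells plated overnight at 1500 cells/well, then exposed to library compounds with dopamine controls for 90 minutes at 37 degrees C. DiscoveRx reagent added for 30–60 minutes at room temperature; luminescence read, quantitative HTS format.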
IL1B secr inh: inflammasome signaling inhibition, IL-1 beta readout. actives 4.7% (n = 360,000). THP-1 LPS/ATP IL-1B secretion, AlphaLISA, 16 h; active compounds read low. activity change, % at 57.5 µM; in the data active = activity change below about -50%; inconclusive = mostly about -30% to -49%; note: % is set by controls: 0 for no effect and ±100 for the full control effect
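Secreted IL-1B measured by AlphaLISA bead assay after 16 h compound exposure of THP-1 cells; compounds (final up to 57.5 uM) added 1 h before LPS (250 ng/mL) and ATP (1.25 mM) stimulation; lower signal means less secretion.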
TDP1 cell noCPT: qHTS for Inhibitors of human tyrosyl-DNA phosphodiesterase 1 (TDP1): qHTS in cells in absence of CPT; DT40 Tdp1-/- hTDP1 cells, no CPT, ATP luminescence, 48 h; Potency, µM (series often up to 46.2 µM), inactives show top-dose activity change, negative = growth inhibition, most hits filed as inhibitors; actives 15% (n = 420,000); AID 686978, 2013; note: potency is the fitted concentration of half-maximal effect; % is set by controls: 0 for no effect and ±100 for the full control effect; nearly all actives have a fitted effect of over 55% in size
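Growth kinetics read by CellTiter-Glo luminescence after ≥48 hr at 37 °C. Cells: DT40 Tdp1-/- stably carrying human TDP1, 400 per well, compound exposure in the absence of CPT (DMSO vehicle).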
DT40 TDP1 CPT: growth inhibition of DT40 Tdp1-/-;hTDP1 cells with camptothecin (screen for TDP1 inhibitors). chicken DT40 Tdp1-/-;hTDP1 cells + 20 nM CPT, ATP luminescence, 48 h. Potency, µM (top dose mostly 46.2 µM), for the others: top-dose activity change, negative = growth inhibition, most hits filed as inhibitors. actives 12% (n = 420,000); note: potency is the fitted concentration of half-maximal effect; % is set by controls: 0 for no effect and ±100 for the full control effect; nearly all actives have a fitted effect of over 55% in size
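Chicken DT40 Tdp1-/- cells stably complemented with human TDP1 were seeded at 400 cells/well in medium containing 20 nM camptothecin, exposed to pin-transferred compounds, and grown at 37 °C for at least 48 hr. Viability was read as ATP luminescence.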
Starred values were filed as active, the others as inactive. Unless noted, calls come from the whole dose curve; as a rule, active = well fitted inhibition curve with a large enough effect; inconclusive = small, poorly fitted or top-dose-only effect; inactive = flat fitted curve, though single readings scatter.

Screening Cc1cc2nc(-c3ccc(Cl)cc3)c(Cc3cccc(Cl)c3)n2c(C)c1Br returned DRD3 agonist 3.8, ClpP mod 1.5%, DRD3 antagonist 2.5, IL1B secr inh 0.0, TDP1 cell noCPT -24.9% and DT40 TDP1 CPT -19.7%.
For COc1ccccc1C(=O)NC(=S)Nc1ccc(N2CCN(C(=O)c3ccco3)CC2)cc1 the results were DRD3 agonist 24.6, ClpP mod 1.5%, DRD3 antagonist 17.4, IL1B secr inh inconclusive, TDP1 cell noCPT 14.6µM* and DT40 TDP1 CPT inconclusive.
For O=Cc1ccc(N2CCOCC2)cc1 the results were ClpP mod -2.7%, TDP1 cell noCPT -2.6% and DT40 TDP1 CPT 10.3%.
Screening COC(=O)c1ccc(C2c3c(oc4ccc(Cl)cc4c3=O)C(=O)N2CCN2CCOCC2)cc1 (stereo not drawn) returned DRD3 agonist -2.0, DRD3 antagonist -20.8, IL1B secr inh 13.4, TDP1 cell noCPT -18.9% and DT40 TDP1 CPT -15.6%.
For Cc1c(C(=O)N2CCCCCC2)c(S(=O)(=O)Nc2ccc(OC(F)(F)F)cc2)c(C)n1C the results were DRD3 agonist 7.9, ClpP mod 0.7%, TDP1 cell noCPT 16.4µM* and DT40 TDP1 CPT 23.1µM*.
`CC(C)Oc1cccc(C(=O)C2CCCN(Cc3cccn3-c3ccccn3)C2)c1` (stereo not drawn) gave DRD3 agonist -12.3, ClpP mod -5.1%, DRD3 antagonist -14.2, IL1B secr inh -91.6*, TDP1 cell noCPT inconclusive and DT40 TDP1 CPT inconclusive.
For CCN1C(=O)/C(=C\C=C\c2ccccc2[N+](=O)[O-])SC1=S the results were DRD3 agonist 0.3, DRD3 antagonist -11.5, IL1B secr inh -20.5, TDP1 cell noCPT 11.6µM* and DT40 TDP1 CPT 25.9µM*.
CCC(C)(C(=O)NC1CCCCC1)N(C(=O)CC1NC(=O)NC1=O)c1c(C)n(C)n(-c2ccccc2)c1=O (stereo not drawn) was read as DRD3 agonist 4.9, ClpP mod 0.0%, DRD3 antagonist -2.0, IL1B secr inh 6.9, TDP1 cell noCPT 3.8% and DT40 TDP1 CPT -4.7%.
COc1ccc(CCN(Cc2cccs2)S(=O)(=O)c2ccc(S(=O)(=O)N3CCCCCC3)cc2)cc1OC was read as DRD3 agonist -2.5, ClpP mod 1.0%, DRD3 antagonist 2.0, IL1B secr inh 5.6, TDP1 cell noCPT 9.2µM* and DT40 TDP1 CPT inconclusive.
Screening Cc1c(C(=O)Nc2nc3ccccc3[nH]2)oc2ccccc12 returned DRD3 agonist -4.4, ClpP mod -6.7%, DRD3 antagonist 3.7, IL1B secr inh 16.7, TDP1 cell noCPT 23.1µM* and DT40 TDP1 CPT 20.6µM*.
O=C(NCc1ccncc1)c1cc(-c2ccc(Cl)cc2)oc1C(F)(F)F was read as DRD3 agonist -1.8, ClpP mod -8.1%, DRD3 antagonist -10.0, IL1B secr inh inconclusive, TDP1 cell noCPT 18.4µM* and DT40 TDP1 CPT inconclusive.
Screening O=C(Nc1ccc(Br)cc1F)c1cc(S(=O)(=O)NCc2ccc(F)cc2)ccc1F returned DRD3 agonist 0.7, ClpP mod 4.8%, TDP1 cell noCPT inconclusive and DT40 TDP1 CPT -11.3%.
O=C(CN1C(=O)CCS(=O)(=O)c2ccccc21)Nc1ccccc1F was read as DRD3 agonist 2.4, ClpP mod 0.4%, DRD3 antagonist -1.3, IL1B secr inh 12.9, TDP1 cell noCPT 1.2% and DT40 TDP1 CPT 1.0%.
For COc1cccc(CN=c2c([N+](=O)[O-])nn(-c3ccccc3C)n2O)c1 the results were DRD3 agonist -16.6, ClpP mod -0.6%, DRD3 antagonist -17.4, IL1B secr inh 8.8, TDP1 cell noCPT inconclusive and DT40 TDP1 CPT 23.1µM*.
`Cc1cccc(N(CC(=O)Nc2ccccc2F)S(C)(=O)=O)c1` gave DRD3 agonist 17.6, ClpP mod -6.2%, DRD3 antagonist -17.2, IL1B secr inh -8.4, TDP1 cell noCPT -11.0% and DT40 TDP1 CPT -18.9%.
`COc1ccc(OCC(=O)Nc2ccc3c(c2)nc(CN2CCCC2)n3C)cc1` gave DRD3 agonist -14.2, ClpP mod -2.0%, DRD3 antagonist -54.3*, IL1B secr inh -10.6, TDP1 cell noCPT inconclusive and DT40 TDP1 CPT inconclusive.
CCC(Sc1nc2n[nH]c(C)c2c(=N)n1-c1cccc(Cl)c1C)C(=O)N(CC)CC (stereo not drawn) was read as DRD3 agonist 2.3, ClpP mod 2.5%, DRD3 antagonist 26.0, IL1B secr inh -6.7, TDP1 cell noCPT inconclusive and DT40 TDP1 CPT inconclusive.
Screening CCc1ncc(CN2CCCC(C(=O)Nc3cccc(-c4ccc(F)cc4)c3)C2)cn1 (stereo not drawn) returned DRD3 agonist -4.9, ClpP mod 1.8%, DRD3 antagonist -9.1, IL1B secr inh -12.4, TDP1 cell noCPT 16.4µM* and DT40 TDP1 CPT 23.1µM*.
CCOC(=O)c1nnc2c(Br)c(-c3ccccc3)nn2c1C was read as DRD3 agonist -2.5, ClpP mod 0.9%, DRD3 antagonist -2.6, IL1B secr inh 1.0, TDP1 cell noCPT inconclusive and DT40 TDP1 CPT inconclusive.
Cc1ccc(CN2C(=O)C(F)(F)Oc3ccccc32)cc1 was read as DRD3 agonist -5.1, ClpP mod -0.6%, DRD3 antagonist 0.0, IL1B secr inh 15.9, TDP1 cell noCPT 1.3% and DT40 TDP1 CPT 11.0%.
`Cc1ccc2[nH]c(=O)c3cc(C(=O)N(C)c4ccccc4C)sc3c2c1` gave DRD3 agonist 2.6, ClpP mod -11.6%, DRD3 antagonist 12.1, IL1B secr inh inconclusive, TDP1 cell noCPT 10.3µM* and DT40 TDP1 CPT inconclusive.
For CCN(CC)C(=O)CSc1nc2ccc(NC(=O)CSc3nnc(COc4ccccc4C)n3C)cc2s1 the results were DRD3 agonist 4.4, ClpP mod -1.0%, DRD3 antagonist 35.3, IL1B secr inh -12.6, TDP1 cell noCPT inconclusive and DT40 TDP1 CPT inconclusive.
For Cc1sc2nc(SCC(=O)N(C)c3ccccc3)n(C)c(=O)c2c1C the results were DRD3 agonist 19.9, ClpP mod -1.2%, DRD3 antagonist -14.6, IL1B secr inh 0.0, TDP1 cell noCPT 13µM* and DT40 TDP1 CPT 18.4µM*.
